Assay results from PubChem BioAssay.
The source made the active and inactive calls. Unless noted, no rule for the calls is given here.

How the values were obtained:
[1] = test system: Wnt5a (protein binding on small-molecule microarray); test: Wnt5a binders on small-molecule microarray, primary screen, biophysical, 635/667 nm fluorescence (AID 1142); conditions: 635 nm fluorescence, higher = more signal;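 also: fluorescence read at 667 nm with signal to noise per printed feature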
[2] = cell viability in Huh7 cells, primary screen, cytotoxicity control for HCV replication inhibitor project, CellTiter-Glo luminescence, basal, 48 h (AID 1143); conditions: Huh7 HCV replicon, higher = more signal, called active from +8 up or from −8 down;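 also: Huh7 hepatoma cells carrying a hepatitis C replication reporter with no stimulus; test concentration not given here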
[3] = P. aeruginosa biofilm formation inhibitors, primary screen, PAO1 strain, BacTiter-Glo luminescence, LB-PBS (AID 1144); conditions: 12 h, higher = more signal
[4] = CREB reporter modulators without forskolin, primary screen, cell-based, PC12, CRE-LacZ reporter, unstimulated (AID 1145); conditions: no forskolin, luminescence, 4.5 h, higher = more signal, called active from +8 up or from −8 down
[5] = CREB reporter modulators under forskolin, primary screen, cell-based, PC12, CRE-LacZ reporter, forskolin-stimulated (AID 1146); conditions: luminescence, 4.5 h, higher = more signal, called active from +8 up or from −8 down;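 also: PC12 cells with 6xCRE LacZ reporter stimulated by forskolin 10 µM; beta-galactosidase reporter signal reflecting CREB driven transcription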
[6] = biological target: Streptavidin (Streptomyces avidinii) (UniProt P22629); test: streptavidin binders on small-molecule microarray, primary screen, artefact control for SMM compound annotation, biophysical, 635/667 nm fluorescence (AID 1147); conditions: streptavidin binding, higher = more signal;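 also: signal reflects streptavidin binding to arrayed compounds as a control protein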
Streptavidin (Streptomyces avidinii), sequence (P22629 whole entry, looked up): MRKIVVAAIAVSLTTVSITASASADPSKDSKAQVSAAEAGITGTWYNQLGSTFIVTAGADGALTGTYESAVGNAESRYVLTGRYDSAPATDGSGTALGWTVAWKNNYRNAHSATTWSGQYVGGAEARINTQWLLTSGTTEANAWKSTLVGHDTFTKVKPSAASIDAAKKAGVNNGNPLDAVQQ

[7] = small-molecule binders of probe aInhba, primary screen, biochemical, small-molecule microarray, 635/667 nm fluorescence (AID 1148); conditions: higher = more signal;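 also: score merges 667nm spot fluorescence with signal-to-noise for antibody binding to printed compounds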
Torsin-1A (Homo sapiens) [8] = biological target: Torsin-1A (Homo sapiens) (UniProt O14656); test: torsin A binders from cell lysate, primary screen, small-molecule microarray, wild-type, 635/667 nm (AID 1149); conditions: COS7 hTOR1A-WT lysate, 635 nm fluorescence, higher = more signal
Torsin-1A (Homo sapiens), sequence (O14656 whole entry, looked up): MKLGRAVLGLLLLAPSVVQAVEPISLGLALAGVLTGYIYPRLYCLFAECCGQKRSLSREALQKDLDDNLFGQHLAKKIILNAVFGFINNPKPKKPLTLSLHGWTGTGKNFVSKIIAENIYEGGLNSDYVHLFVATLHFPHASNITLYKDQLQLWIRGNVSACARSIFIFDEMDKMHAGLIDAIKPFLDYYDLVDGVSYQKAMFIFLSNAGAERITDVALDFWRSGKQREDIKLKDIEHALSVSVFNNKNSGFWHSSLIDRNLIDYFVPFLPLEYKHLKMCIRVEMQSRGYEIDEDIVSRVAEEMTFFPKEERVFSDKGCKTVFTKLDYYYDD

Torsin-1A (Homo sapiens) [9] = biological target: Torsin-1A (Homo sapiens) (UniProt O14656); test: small-molecule binders of mutant TOR1A in lysate, primary screen, cell lysate, small-molecule microarray, COS7 lysate, 635/667 nm fluorescence (AID 1150); conditions: COS7 hTOR1A mutant lysate, 635 nm fluorescence, higher = more signal;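 also: score pools 667 nm emission and signal to noise measuring lysate protein binding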
[10] = test system: Sonic hedgehog protein (Shh); test: small-molecule binders of Shh protein, primary screen, biochemical, small-molecule microarray, 635/667 nm fluorescence (AID 1151); conditions: small-molecule microarray binding, 635 nm fluorescence; higher = more signal;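 also: Shh protein binding to compounds spotted on small-molecule microarray slides; score combines spot fluorescence intensity with signal-to-noise across triplicate slides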
[11] = E. coli DRC41 culture turbidity changes, primary screen, E. coli filamentation inducer project, strain DRC41, OD650, 48 h (AID 1152);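 also: E. coli MC1000 strain DRC41 lacking acrAB efflux pump and sulA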; conditions: E. coli DRC41 (acrAB sulA), higher = more signal, called active from +8 up or from −8 down
[12] = small-molecule binders of probe aLefty1, primary screen, biochemical, small-molecule microarray, 635/667 nm fluorescence (AID 1153); conditions: higher = more signal;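 also: score merges spot fluorescence with signal-to-noise ratio from the scanned slide images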
[13] = PSAC antagonists in infected red cells, primary screen, cell-based, P. falciparum Indochina, OD700, 1 h (AID 1154); conditions: P. falciparum Indochina infected RBC osmotic lysis, higher = more signal, called active from +8 up or from −8 down
[14] = PSAC antagonists in infected red cells, primary screen, cell-based, P. falciparum Indochina, OD700, 2 h (AID 1155);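 also: lysis reports solute entry through the parasite surface anion channel PSAC; channel blockers reduce lysis of infected cells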; conditions: P. falciparum Indochina infected erythrocytes, osmotic lysis OD700; higher = more signal, called active from +8 up or from −8 down
[15] = osmotic lysis modulators in infected erythrocytes, primary screen, PSAC antagonist project, cell-based, P. falciparum Indochina, OD700, 3 h (AID 1156); conditions: higher = more signal, called active from +8 up or from −8 down
[16] = PSAC antagonists in infected red cells, primary screen, cell-based, P. falciparum Indochina, OD700, 18 h (AID 1157); conditions: P. falciparum Indochina infected erythrocytes, osmotic lysis OD700, 18 h; higher = more signal, called active from +8 up or from −8 down
[17] = modulators of S6 phosphorylation in cells, primary screen, cell-based, A549, cytoblot, luminescence, serum-stimulated (AID 1158); conditions: A549 phospho-S6 cytoblot, 5 h, higher = more signal;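 also: serum-stimulated A549 lung adenocarcinoma cells; signal is phosphorylated S6 detected by cytoblot immunostaining with HRP secondary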
[18] = biological target: NADPH oxidase 2 (Homo sapiens) (UniProt P04839); test: NOX2-dependent H2O2 signal modulators, primary screen, NOX inhibitor project, cell-based, HEK293-NOX2, PMA-stimulated, Amplex Red fluorescence (AID 1159); conditions: 45 min, higher = more signal, called active from +8 up or from −8 down; also: test concentration not given here
NADPH oxidase 2 (Homo sapiens), sequence (P04839 whole entry, looked up): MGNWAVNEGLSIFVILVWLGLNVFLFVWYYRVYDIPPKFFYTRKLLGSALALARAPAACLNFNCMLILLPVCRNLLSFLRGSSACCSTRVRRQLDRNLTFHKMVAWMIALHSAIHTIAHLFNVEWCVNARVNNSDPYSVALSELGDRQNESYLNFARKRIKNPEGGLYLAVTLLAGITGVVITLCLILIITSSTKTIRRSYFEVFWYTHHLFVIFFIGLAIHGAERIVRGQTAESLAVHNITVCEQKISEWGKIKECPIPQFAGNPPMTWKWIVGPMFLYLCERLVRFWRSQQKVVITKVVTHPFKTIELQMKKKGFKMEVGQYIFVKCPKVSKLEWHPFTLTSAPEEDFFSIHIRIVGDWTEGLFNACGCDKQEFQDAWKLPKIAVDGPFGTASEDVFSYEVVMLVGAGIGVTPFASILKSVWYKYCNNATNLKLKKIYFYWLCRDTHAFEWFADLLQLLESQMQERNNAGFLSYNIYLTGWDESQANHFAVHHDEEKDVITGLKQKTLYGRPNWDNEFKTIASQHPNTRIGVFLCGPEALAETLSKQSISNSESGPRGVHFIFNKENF

[19] = biological target: NADPH oxidase 4 (Homo sapiens) (UniProt Q9NPH5); test: NOX4-dependent H2O2 signal modulators, primary screen, NOX inhibitor project, cell-based, HEK293-NOX4, tetracycline-induced, Amplex Red fluorescence (AID 1160); conditions: 45 min, higher = more signal, called active from +8 up or from −8 down
NADPH oxidase 4 (Homo sapiens), sequence (Q9NPH5 whole entry, looked up): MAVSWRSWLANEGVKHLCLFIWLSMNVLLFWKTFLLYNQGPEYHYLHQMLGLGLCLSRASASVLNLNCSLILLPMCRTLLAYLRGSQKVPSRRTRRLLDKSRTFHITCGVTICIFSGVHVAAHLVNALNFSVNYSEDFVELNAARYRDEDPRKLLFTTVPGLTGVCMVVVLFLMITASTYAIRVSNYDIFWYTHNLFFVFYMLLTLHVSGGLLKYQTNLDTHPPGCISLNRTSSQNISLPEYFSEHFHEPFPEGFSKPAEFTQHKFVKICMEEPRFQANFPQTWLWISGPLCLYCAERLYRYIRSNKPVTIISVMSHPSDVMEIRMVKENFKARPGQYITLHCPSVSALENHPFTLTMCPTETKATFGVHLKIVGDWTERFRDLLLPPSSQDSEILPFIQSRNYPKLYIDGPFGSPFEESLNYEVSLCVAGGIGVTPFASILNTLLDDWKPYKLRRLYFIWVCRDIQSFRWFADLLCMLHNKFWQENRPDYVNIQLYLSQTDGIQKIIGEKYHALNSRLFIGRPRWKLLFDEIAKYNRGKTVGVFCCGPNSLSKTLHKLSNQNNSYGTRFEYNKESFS

[20] = biological target: NADPH oxidase 5 (Homo sapiens) (UniProt Q96PH1); test: NOX5-dependent H2O2 signal modulators, primary screen, NOX inhibitor project, cell-based, HEK293-NOX5, Amplex Red fluorescence (AID 1161); conditions: HEK293-NOX5, ionomycin, 45 min, higher = more signal
NADPH oxidase 5 (Homo sapiens), sequence (Q96PH1 whole entry, looked up): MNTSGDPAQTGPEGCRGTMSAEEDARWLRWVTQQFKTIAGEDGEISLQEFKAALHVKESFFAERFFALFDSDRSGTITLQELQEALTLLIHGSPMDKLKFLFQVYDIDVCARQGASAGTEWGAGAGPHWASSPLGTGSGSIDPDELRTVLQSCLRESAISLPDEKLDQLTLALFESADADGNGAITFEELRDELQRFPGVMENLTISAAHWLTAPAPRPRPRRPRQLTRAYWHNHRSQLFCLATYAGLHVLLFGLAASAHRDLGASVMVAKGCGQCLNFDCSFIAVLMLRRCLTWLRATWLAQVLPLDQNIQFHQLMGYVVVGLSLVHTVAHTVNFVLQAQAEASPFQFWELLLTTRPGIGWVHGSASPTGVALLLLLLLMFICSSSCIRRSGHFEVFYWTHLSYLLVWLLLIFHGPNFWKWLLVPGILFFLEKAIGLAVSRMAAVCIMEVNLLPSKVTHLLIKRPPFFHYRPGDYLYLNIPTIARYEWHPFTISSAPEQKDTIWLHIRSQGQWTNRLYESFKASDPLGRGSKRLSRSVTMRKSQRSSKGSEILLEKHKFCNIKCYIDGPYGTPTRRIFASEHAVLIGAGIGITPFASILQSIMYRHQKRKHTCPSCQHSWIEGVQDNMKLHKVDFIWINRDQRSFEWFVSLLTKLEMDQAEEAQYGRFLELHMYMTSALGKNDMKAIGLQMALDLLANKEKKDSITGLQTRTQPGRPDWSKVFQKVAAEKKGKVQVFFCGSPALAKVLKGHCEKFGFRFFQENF

| SMILES | composite z-score [1] | z-score [2] | z-score [3] | z-score [4] | z-score [5] | composite z-score [6] | composite z-score [7] | composite z-score (Torsin-1A (Homo sapiens) [8]) | composite z-score (Torsin-1A (Homo sapiens) [9]) | composite z-score [10] | z-score [11] | composite z-score [12] | z-score [13] | z-score [14] | z-score [15] | z-score [16] | z-score [17] | z-score [18] | z-score [19] | z-score [20] |
| --- | --- | --- | --- | --- | --- | --- | --- | --- | --- | --- | --- | --- | --- | --- | --- | --- | --- | --- | --- | --- |
| CCCC[C@@H]1C[C@H]1[C@@H](NC(=O)c1ccco1)c1ccc(-c2ccccc2)cc1 | -0.0076 | -2.51 (inactive) | 0.0577 (inactive) | 0.766 (inactive) | 0.576 (inactive) | 0.483 | 0.033 | 0.618 | 0.952 | -0.308 | -1.73 (inactive) | 0.142 | -0.38 (inactive) | -0.912 (inactive) | 1.59 (inactive) | -1.91 (inactive) | 1.28 | -4.04 (inactive) | -3.5 (inactive) | -2 |
| C=CCC(OC(C)=O)[C@@H]1[C@@H](N(Cc2cc3ccccc3o2)C(=O)c2cccc3ccccc23)c2cc(OCCCO)ccc2N1C(=O)c1ccc(-c2ccccc2)cc1 (stereo not given in full) | 0.15 | -1.82 (inactive) | 0.861 (inactive) | 1.38 (inactive) | -0.654 (inactive) | 0.111 | -0.196 | 0.736 | 0.223 | 0.464 | 1.45 (inactive) | 0.0341 | 1.01 (inactive) | 0.0907 (inactive) | 0.358 (inactive) | 0.554 (inactive) | 0.332 | 0.52 (inactive) | -1.87 (inactive) | -2.43 |
| CCOC(=O)C[C@H]1[C@H](OC(=O)c2ccc(C(=O)c3ccccc3)cc2)[C@@H](NC(=O)c2ccc3ccccc3n2)c2cc(OCCCO)ccc2N1C(=O)c1ccccc1 | 0.369 | -0.0142 (inactive) | 0.0839 (inactive) | 0.498 (inactive) | 0.0154 (inactive) | 0.616 | 0.0561 | 0.484 | 0.605 | 1.2 | -0.983 (inactive) | -0.0683 | 0.839 (inactive) | -0.136 (inactive) | -0.883 (inactive) | -0.232 (inactive) | -0.322 | 0.34 (inactive) | 1.06 (inactive) | 1.2 |
| C[N+](C)(C)CCCC[C@@H]1NC(=O)[C@H]2C[C@@H](C(=O)NCCCCCCNC(=O)CS)[C@@H](c3cccc(OCCO)c3)N2C1=O | -0.298 | 0.2 (inactive) | -0.635 (inactive) | -0.683 (inactive) | 0.0114 (inactive) | -0.667 | -0.21 | -0.182 | -0.14 | -0.396 | 0.415 (inactive) | 0.0774 | 3.29 (inactive) | 0.679 (inactive) | 1.8 (inactive) | 0.0805 (inactive) | 0.0934 | 1.18 (inactive) | 0.639 (inactive) | 1.24 |
| COC(=O)[C@@]1(Cc2ccc(OC)cc2)[C@H]2c3cc(C(=O)N(C)C)n(Cc4ccc(S(C)(=O)=O)cc4)c3C[C@H]2CN1C(=O)c1ccccc1 | -0.0427 | -2.9 (inactive) | -1.05 (inactive) | -1.14 (inactive) | -1.33 (inactive) | 1.24 | 0.431 | 2.24 | 1.29 | -0.599 | -0.752 (inactive) | 1.06 | 1.85 (inactive) | 0.451 (inactive) | 0.954 (inactive) | -0.336 (inactive) | 4.44 | 1.04 (inactive) | 1.74 (inactive) | -3.36 |
| C=CCNC(=O)[C@H]1[C@@H]2C(=O)O[C@@H](c3ccccc3)[C@@H](c3ccccc3)N2[C@@H](c2ccccc2OCCO)[C@]12C(=O)Nc1ccc(C#CCCO)cc12 | 0.805 | -3.21 (inactive) | 0.481 (inactive) | -0.141 (inactive) | 4.71 (inactive) | -0.378 | -0.0944 | -0.897 | -0.202 | -0.322 | -0.849 (inactive) | -0.133 | 9.4 (active) | 1.75 (inactive) | -0.56 (inactive) | 0.982 (inactive) | 0.0418 | 1.76 (inactive) | -0.546 (inactive) | 1.93 |
| COC(=O)[C@@]1(CCC(=O)OC(C)(C)C)N=C(c2ccc(OCCCO)cc2)O[C@H]1c1ccccc1N=[N+]=[N-] | 0.174 | -4.35 (inactive) | -0.656 (inactive) | 2.68 (inactive) | -1.21 (inactive) | -0.0572 | -0.101 | -0.184 | -0.143 | 0.696 | -0.871 (inactive) | -0.39 | 28.2 (active) | 25.2 (active) | 1.67 (inactive) | 5.1 (inactive) | -0.117 | -2.9 (inactive) | 0.248 (inactive) | -2.56 |
| CC(C)c1ccc(NN2C(C(O)c3ccc(B(O)O)cc3)C=CC3C(=O)N(c4ccccc4)C(=O)C32)cc1 (stereo not given) | 0.262 | -0.0793 (inactive) | -1.06 (inactive) | 0.815 (inactive) | 1.65 (inactive) | 1.26 | 0.108 | 0.201 | 1.26 | 0.528 | -1.04 (inactive) | 0.0595 | 1.93 (inactive) | 0.698 (inactive) | 0.421 (inactive) | 1.27 (inactive) | -0.999 | -1.02 (inactive) | -2.31 (inactive) | -4.18 |
